Measurements taken from PubChem BioAssay (NCATS).
Values joined by “and” are separate entries in the source; they are usually repeats but may differ in a detail not shown here. Equal values may be shown once. Records with an inconclusive call do not appear. Active and inactive are the calls of the source. Calls come from the whole dose curve; as a rule, active = well fitted curve in the direction sought with a large enough effect; inconclusive = small, poorly fitted or top-dose-only effect, or another doubt; inactive = no such curve, though single readings can be large; an effect the other way counts as inactive or inconclusive.

Assays:
[1] = Primary qHTS for inhibitors of nuclear receptor binding SET domain protein 2 (NSD2) in an isogenic RCH-ACV NSD2 p.E1099K mutant (9B) (AID 1645876)
[2] = Primary qHTS for inhibitors of nuclear receptor binding SET domain protein 2 (NSD2) in an RCH-ACV wild type WT cells (2C) (AID 1645877)
Note: nearly all actives have a fitted effect of over 70% in size.
Potency is the fitted concentration of half-maximal effect.

For `C[C@@H]1O[C@@H](O[C@H]2[C@@H](OC(=O)[C@]34CCC(C)(C)CC3C3=CCC5[C@@]6(C)C[C@H](O)[C@H](O[C@@H]7O[C@H](CO)[C@@H](O)[C@H](O)[C@H]7O[C@@H]7OC[C@@H](O)[C@H](O)[C@H]7O)[C@@](C)(C(=O)O)C6CC[C@@]5(C)[C@]3(C)CC4)OC[C@H](O)[C@@H]2O)[C@H](O)[C@H](O)[C@H]1O[C@@H]1OC[C@@H](O)[C@H](O)[C@H]1O` (stereo not given in full), the Potency [1] was 1.54 µM (active) and the Potency [2] was 2.18 µM (active).
In the case of `CC1(C)CC[C@]2(C(=O)O)CC[C@]3(C)C(=CCC4[C@@]5(C)C[C@@H](O)[C@H](O)C(CO)(CO)C5CC[C@]43C)C2[C@@H]1O` (stereo not given in full), the Potency [1] is reported as 8.93 µM (active) and the Potency [2] is reported as 8.93 µM (active).
In the case of `Cc1[nH]c2ccc(F)cc2c1-c1nc2c3cccnc3c3ncccc3c2[nH]1`, the Potency [1] is reported as 1.21 µM (active) and the Potency [2] is reported as 1.08 µM (active).
For `O=c1cc(NCCCN[C@@H]2CCOc3c(Br)cc(Br)cc32)[nH]c2ccsc12`, the Potency [1] was 20.5 µM (active) and the Potency [2] was 20.5 µM (active).
With `CC(C)(C)NC(=O)[C@H]1CC[C@H]2[C@@H]3CC[C@H]4NC(=O)CC[C@]4(C)[C@H]3CC[C@]12C` the Potency [1] was “inactive” and the Potency [2] was “inactive”.
With `CC(C)CCNC(=O)[C@H](CC(C)C)NC(=O)[C@H]1O[C@@H]1C(=O)O` the Potency [1] was “inactive” and the Potency [2] was “inactive”.
With `OC[C@H]1O[C@@H](OC/C=C/c2ccc(O)cc2)[C@H](O)[C@@H](O)[C@@H]1O` the Potency [1] was “inactive” and the Potency [2] was “inactive”.
With `COC1C=C(C)C(O)(CO)C2(C)CCCC(C)(C)C12` (stereo not given) the Potency [1] was “inactive” and the Potency [2] was “inactive”.
For `COC(=O)N1CC2(CC2)C[C@H](C(=O)NO)[C@H]1C(=O)N1CCN(c2ccccc2)CC1`, the Potency [1] was “inactive” and the Potency [2] was “inactive”.
With `Cc1c[nH]c2ncnc(N3CCC(CN)(C(=O)Nc4cccc(OC(=O)N(C)C)c4)CC3)c12` the Potency [1] was 9.34 µM (active) and 7.42 µM (active) and the Potency [2] was 10.5 µM (active) and 11.8 µM (active).
For `NC(=O)c1cnc(N[C@@H]2CCCC[C@H]2N)nc1Nc1cccc(-n2nccn2)c1`, the Potency [1] was 0.649 µM (active) and the Potency [2] was 0.459 µM (active).
In the case of `C=C1C(=O)OC2C1CCC1(C)C(O)CCC(=C)C21` (stereo not given), the Potency [1] is reported as 18.3 µM (active) and the Potency [2] is reported as 16.3 µM (active).
For `C=CC(=O)N1CCCN(c2cc(NCCC(=O)O)nc(-c3ccccn3)n2)CC1`, the Potency [1] was “inactive” and the Potency [2] was “inactive”.
With `COC(=O)Nc1cc(Nc2cc(NC3CC3)c3ncc(C#N)n3n2)c(Cl)c(N2CCN(C)CC2)c1` the Potency [1] was 0.742 µM (active) and the Potency [2] was 0.372 µM (active).
With `Cc1nc2ccc(CN(C)c3ccc(C(=O)NC(CCC(=O)O)C(=O)O)s3)cc2c(=O)[nH]1` (stereo not given) the Potency [1] was 0.0092 µM (active) and the Potency [2] was 0.0092 µM (active).
With `CC[C@H]1OC(=O)[C@H](C)[C@@H](O[C@H]2C[C@@](C)(OC)[C@@H](O)[C@H](C)O2)[C@H](C)[C@@H](O[C@H]2O[C@H](C)C[C@H](N(C)C)[C@H]2O)[C@](C)(O)C[C@@H](C)C(=O)[C@H](C)[C@@H](O)[C@]1(C)O` the Potency [1] was “inactive” and the Potency [2] was “inactive”.
In the case of `CCn1c2ccccc2c2cc(Nc3ccnc(NCCCN4CCOCC4)n3)ccc21`, the Potency [1] is reported as 2.9 µM (active) and the Potency [2] is reported as 8.17 µM (active).
With `Cc1[nH]c(/C=C2\C(=O)Nc3ccc(S(=O)(=O)N(C)c4cccc(Cl)c4)cc32)c(C)c1C(=O)N1CCN(C)CC1` the Potency [1] was 9.16 µM (active) and 5.25 µM (active) and the Potency [2] was 7.28 µM (active) and 5.25 µM (active).
In the case of `COc1c(CCC(=O)O)cccc1O[C@@H]1O[C@H](CO)[C@@H](O)[C@H](O)[C@H]1O`, the Potency [1] is reported as “inactive” and the Potency [2] is reported as “inactive”.
With `COc1cc(O)cc(OC2OC(CO)C(O)C(O)C2O)c1` (stereo not given) the Potency [1] was “inactive” and the Potency [2] was “inactive”.
For `Cc1[nH]c2ccccc2c1CCNC(=O)c1cccs1`, the Potency [1] was “inactive” and the Potency [2] was “inactive”.
In the case of `COc1ccc(CCO[C@@H]2O[C@H](CO[C@H]3OC[C@](O)(CO)[C@H]3O)[C@@H](OC(=O)/C=C/c3ccc(O)c(O)c3)[C@H](O[C@@H]3O[C@@H](C)[C@H](O)[C@@H](O)[C@H]3O)[C@H]2O)cc1OC`, the Potency [1] is reported as 6.08 µM (active) and the Potency [2] is reported as 4.83 µM (active).
With `C/C1=C\CCC2=CC(OC2=O)C(C)(C)/C=C/C1=O` (stereo not given) the Potency [1] was 6.49 µM (active) and the Potency [2] was 2.9 µM (active).
In the case of `COC(CCc1ccc(O)cc1)CC(=O)CCc1ccc(O)cc1` (stereo not given), the Potency [1] is reported as 5.67 µM (active) and the Potency [2] is reported as 8.98 µM (active).
For `C=C1C(=O)O[C@@H]2C[C@]3(C)[C@@H](CCC(C)O)[C@@H]3C[C@H]12` (stereo not given in full), the Potency [1] was 18.3 µM (active) and the Potency [2] was 14.5 µM (active).
In the case of `C[C@H]1CC[C@@]2(OC1)O[C@H]1CC3[C@@H]4CC[C@@H]5C[C@@H](O[C@@H]6O[C@H](CO)[C@@H](O[C@@H]7O[C@@H](C)[C@H](O)[C@@H](O)[C@H]7O)[C@H](O)[C@H]6O[C@@H]6O[C@H](CO)[C@@H](O)[C@H](O)[C@H]6O)CC[C@]5(C)C4CC[C@]3(C)[C@H]1[C@@H]2C` (stereo not given in full), the Potency [1] is reported as 3.88 µM (active) and the Potency [2] is reported as 3.88 µM (active).
For `C#Cc1cccc(Nc2nc3cc(C(=O)O)ccc3c3cncnc23)c1`, the Potency [1] was 4.09 µM (active) and the Potency [2] was 2.58 µM (active).
In the case of `CC1(CO)CC2C(O)C3=C(CC(C)(O)C2C1)C(=O)OC3` (stereo not given), the Potency [1] is reported as “inactive” and the Potency [2] is reported as “inactive”.
For `C=C1/C(=C/C=C2\CCC[C@]3(C)[C@@H]([C@H](C)CC[C@@H](O)C(C)(C)O)CC[C@@H]23)C[C@@H](O)C[C@@H]1O`, the Potency [1] was 18.3 µM (active) and the Potency [2] was 10.3 µM (active).
In the case of `O=C(NO)c1cnc(N2CCN(S(=O)(=O)c3ccc4ccccc4c3)CC2)nc1`, the Potency [1] is reported as 0.252 µM (active) and the Potency [2] is reported as 0.252 µM (active).
For `O=C1Nc2ccccc2-c2nc3ccccc3c(=O)n2-c2c(O)cccc21`, the Potency [1] was “inactive” and the Potency [2] was “inactive”.
With `CC(/C=C/C(=O)NO)=C\[C@@H](C)C(=O)c1ccc(N(C)C)cc1` the Potency [1] was 183 nM (active) and 1.05 µM (active) and the Potency [2] was 183 nM (active) and 934 nM (active).
For `CN(C)CCOC(C)(c1ccccc1)c1ccc(Cl)cc1` (stereo not given), the Potency [1] was 11.5 µM (active) and the Potency [2] was 10.3 µM (active).
With `NS(=O)(=O)c1ccc(NC(=O)Nc2ccc(F)cc2)cc1` the Potency [1] was “inactive” and the Potency [2] was “inactive”.
For `Cc1cc(F)c(C(=O)Nc2cccc(-c3nncn3C(C)C)n2)cc1-n1cnc(C2CC2)c1`, the Potency [1] was 11.8 µM (active) and the Potency [2] was 9.34 µM (active).
With `CS(=O)(=O)Nc1cc2occ(NC=O)c(=O)c2cc1Oc1ccccc1` the Potency [1] was “inactive” and the Potency [2] was “inactive”.
In the case of `COc1cc(O)c2c(c1)/C=C/C[C@H](O)[C@H](O)C(=O)/C=C\C[C@H](C)OC2=O`, the Potency [1] is reported as 2.06 µM (active) and 2.58 µM (active) and the Potency [2] is reported as 1.46 µM (active) and 1.83 µM (active).
In the case of `Cc1ccc(C(C)C)c(O[C@@H]2O[C@H](CO)[C@@H](O)[C@H](O)[C@H]2O)c1`, the Potency [1] is reported as “inactive” and the Potency [2] is reported as “inactive”.
With `CN[C@@H]1[C@H](O[C@H]2[C@H](O[C@@H]3[C@@H](O)[C@H](O)[C@@H](N=C(N)N)[C@H](O)[C@H]3N=C(N)N)O[C@@H](C)[C@]2(O)CO)O[C@@H](CO)[C@H](O)[C@H]1O` the Potency [1] was “inactive” and the Potency [2] was “inactive”.
In the case of `CCNC(=O)C#Cc1ccc2c(C(=Nc3ccc(CN(C)C)cc3)c3ccccc3)c(O)[nH]c2c1`, the Potency [1] is reported as 0.512 µM (active) and the Potency [2] is reported as 0.0102 µM (active).
In the case of `COc1cc2c(NC3CCN(C(C)C)CC3)nc(N3CCC(F)(F)CC3)nc2cc1OCCCN1CCCC1`, the Potency [1] is reported as 20.5 µM (active) and the Potency [2] is reported as 11.5 µM (active).
For `COc1ccc([C@H]2OC[C@H]3O[C@@H](O[C@H]4[C@@H]2NC[C@@H]4O)[C@H](O)[C@H]3O)cc1`, the Potency [1] was 0.8 µM (active) and the Potency [2] was 1.27 µM (active).
In the case of `C=C1C(=O)O[C@@H]2/C=C(\CO)CC/C=C(/C=O)C[C@@H](O)[C@@H]12`, the Potency [1] is reported as 6.49 µM (active) and the Potency [2] is reported as 4.09 µM (active).
With `Nc1nc(Cl)nc2c1ncn2C1OC(CO)C(O)C1F` (stereo not given) the Potency [1] was 0.0092 µM (active) and the Potency [2] was 0.0082 µM (active).
With `C=C[C@]1(C)C[C@H](O)[C@H]2C(=C)C(=O)O[C@@H]2[C@H]1C(=C)CO` the Potency [1] was 18.3 µM (active) and the Potency [2] was 14.5 µM (active).
For `COc1ccc(C2(N(C)C(=O)c3ccc(NC(=O)c4ccco4)cc3)CCOCC2)cc1`, the Potency [1] was “inactive” and the Potency [2] was “inactive”.
With `O=C(O)C1=CO[C@@H](O[C@@H]2O[C@H](CO)[C@@H](O)[C@H](O)[C@H]2O)[C@@H]2C(CO)=CC[C@H]12` the Potency [1] was “inactive” and the Potency [2] was “inactive”.
For `CC(C)=CCC/C(C)=C/COCC1OC(n2ccc(=O)[nH]c2=O)C(O)C1O` (stereo not given), the Potency [1] was 4.01 µM (active) and the Potency [2] was 2.01 µM (active).
With `C=C1CC[C@@H]2[C@](C)(CO)[C@H](O)CC[C@@]2(C)[C@@H]1CC(=O)C1=CCOC1=O` the Potency [1] was “inactive” and the Potency [2] was “inactive”.
In the case of `COC1CC(O[C@H]2CC[C@]3(C)C4CC[C@@]5(C)C(=O)[C@]4(CC[C@@H]3C2)CC[C@@H]5C2=CC(=O)OC2)OC(C)C1OC1OC(COC2OC(CO)C(O)C(O)C2O)C(O)C(O)C1O` (stereo not given in full), the Potency [1] is reported as 1.54 µM (active) and the Potency [2] is reported as 2.75 µM (active).
In the case of `CC(=O)O[C@H]1CC(C)(C)CC2[C@]13CO[C@@]21CCC2[C@@]4(C)CC[C@H](O[C@@H]5OC[C@H](O[C@@H]6O[C@H](CO)[C@@H](O)[C@H](O)[C@H]6O[C@@H]6OC[C@@H](O)[C@H](O)[C@H]6O)[C@H](O)[C@H]5O[C@@H]5O[C@H](CO)[C@@H](O)[C@H](O)[C@H]5O)[C@@](C)(CO)C4CC[C@@]2(C)[C@]1(C)C[C@H]3O` (stereo not given in full), the Potency [1] is reported as 2.45 µM (active) and the Potency [2] is reported as 3.88 µM (active).
For `COc1cc(-n2cnc3cc(-c4ccc(Cl)cc4)sc3c2=O)ccc1OCCN1CCCC1`, the Potency [1] was 7.28 µM (active) and the Potency [2] was 5.78 µM (active).
For `Cc1nc(NC(=O)N2CCCC2C(N)=O)sc1-c1ccnc(C(C)(C)C(F)(F)F)c1` (stereo not given), the Potency [1] was 2.35 µM (active) and the Potency [2] was 2.63 µM (active).
For `COc1cc(S(C)(=O)=O)ccc1Nc1nc2ccc(-c3ccc(NC(=O)[C@H](C)c4ccc(F)cc4)cc3)cn2n1`, the Potency [1] was 0.742 µM (active) and the Potency [2] was 0.417 µM (active).
For `C=C(C)C1CC(O)C(C)C12CC(O)C1(C)OC1C2O` (stereo not given), the Potency [1] was 4.59 µM (active) and the Potency [2] was 3.25 µM (active).
